# TDP1 cell CPT: growth inhibition of DT40 Tdp1-/-;hTDP1 cells with camptothecin (screen for TDP1 inhibitors) | 420,000 tested, 12% active | AID 686979 | Potency, µM (series often up to 46.2 µM), without a hit: at the top dose activity change, negative = growth inhibition, hits mostly inhibitors | chicken DT40 Tdp1-/-;hTDP1 cells + 20 nM CPT, ATP luminescence, 48 h; also: nearly all actives have a fitted effect of over 55% in size
#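 Cell growth measured by CellTiter-Glo luminescence after a minimum 48 h, 37 C compound exposure with 20 nM CPT in Tdp1-knockout DT40 cells stably expressing hTDP1, seeded 400/well; qHTS titration format.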
# RORg inh: blocks mouse ROR gamma transcriptional activity | P51450 | Drosophila S2 Gal4-RORgamma UAS-luciferase reporter, 20 h | Potency, µM (doses to about 53.6 µM), inactives show at the top dose activity change, negative = inhibition, most hits filed as inhibitors | 310,000 tested, 5.4% active | AID 2551; also: nearly all actives have a fitted effect of over 60% in size
# Target sequence (P51450 whole entry, looked up, the tested form may be a part): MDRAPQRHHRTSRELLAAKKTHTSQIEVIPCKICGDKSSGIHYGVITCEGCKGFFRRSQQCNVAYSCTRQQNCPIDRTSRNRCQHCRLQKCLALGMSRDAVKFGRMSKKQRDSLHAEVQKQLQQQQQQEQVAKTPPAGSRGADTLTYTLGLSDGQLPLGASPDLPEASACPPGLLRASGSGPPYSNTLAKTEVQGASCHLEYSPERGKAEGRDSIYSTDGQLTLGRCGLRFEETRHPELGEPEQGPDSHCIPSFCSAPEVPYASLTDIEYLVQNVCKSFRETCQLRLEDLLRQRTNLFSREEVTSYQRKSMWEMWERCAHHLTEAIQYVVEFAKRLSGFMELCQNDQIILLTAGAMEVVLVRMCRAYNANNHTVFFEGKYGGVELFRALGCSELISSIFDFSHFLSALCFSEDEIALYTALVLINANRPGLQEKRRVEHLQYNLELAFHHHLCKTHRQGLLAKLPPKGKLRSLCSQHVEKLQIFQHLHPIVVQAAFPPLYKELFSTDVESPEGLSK
#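 Compounds are pin-transferred onto Drosophila Schneider cells expressing a copper-inducible Gal4–ROR gamma transactivation domain fusion. After 1 hr, copper sulfate is added to 700 uM final; luciferase is read 20 hr later.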
# TDP1 inh: inhibitors of human tyrosyl-DNA phosphodiesterase TDP1 | recombinant TDP1, AlphaScreen DNA substrate cleavage | Potency, µM (top dose mostly 130 µM), inactives show at the highest dose activity change, negative = inhibition, most hits filed as inhibitors | 350,000 tested, 0.28% active | Q9NUW8; also: nearly all actives have a fitted effect of over 40% in size
#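 Steps: enzyme plus compound, 15 min RT; add biotin/phosphotyrosine-FITC oligonucleotide (15 nM final), react 5 min; add donor/acceptor beads (10 ug/ml final), 10 min; read AlphaScreen. Tdp1 at 1 nM final.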
# DT40 TDP1 no CPT: qHTS for Inhibitors of human tyrosyl-DNA phosphodiesterase 1 (TDP1): qHTS in cells in absence of CPT | Potency, µM (highest dose often 46.2 µM), for the others: at the top dose activity change, negative = growth inhibition, usual class: inhibitors | 420,000 tested, 15% active | DT40 Tdp1-/- hTDP1 cells, no CPT, ATP luminescence, 48 h; also: nearly all actives have a fitted effect of over 55% in size
#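 DT40 Tdp1-/-;hTDP1 cells, no CPT (DMSO vehicle only), 400 cells/well; compounds pin-transferred; ≥48 hr, 37 °C; CellTiter-Glo 30 min RT dark, luminescence read.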
# VP16 counter: Gal4-VP16 reporter inhibition counter-screen; Potency, µM (top dose mostly 53.6 µM), for inactives: at the top dose activity, negative = inhibition, hits mostly inhibitors; 310,000 tested, 3.5% active; Drosophila S2 Gal4-VP16 UAS-luciferase, luminescence, 20 h;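 also: Gal4-VP16 expression switched on by copper sulfate through the metallothionein promoter; nearly all actives have a fitted effect of over 50% in size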
# * = called active by the depositor; ? = inconclusive; nt = no result given; [ ] = another dose, or the depositor's remark. Only some compounds are listed: those with a hit (about 19% of all), similar ones and a draw of the others. Calls follow the shape of the dose curve; as a rule, active = well fitted curve in the direction sought with a large enough effect; inconclusive = small, poorly fitted or top-dose-only effect, or another doubt; inactive = no such curve, though single readings can be large; an effect the other way counts as inactive or inconclusive. % is scaled to controls: 0 for no effect and ±100 for the full control effect; potency is read from the fitted curve at half-maximal effect.
SMILES,TDP1 cell CPT,RORg inh,TDP1 inh,DT40 TDP1 no CPT,VP16 counter
COc1ccc(OC)c(C(=O)c2nc3c(n2O)CCCCC3)c1,-29.5%,-24.0%,6.6%,-2.8%,4.3%
Cc1ccccc1C(=O)Nc1ccc(N2CCN(C(=O)c3ccco3)CC2)cc1,-15.8%,40.3%,8.8%,?,-9.4%
N#Cc1cccc(-n2nnnc2-c2ccc3c(c2)OCO3)c1,-3.3%,-8.7%,-2.2%,3.6%,4.5%
Cc1[nH]c2ccc(C(=O)NCCc3ccccc3Cl)cc2c1C,?,nt,7.9%,?,nt
CN1CCN(Cc2c(C#N)c3ccccc3n2C)CC1,-5.8%,-26.2%,-1.9%,-25.2%,7.0%
COc1ccc(NC(=O)C2CCN(Cc3cnn(-c4ccccc4)c3-n3cccc3)CC2)cc1OC,?,2.9%,3.1%,?,-6.0%
COc1ccc(CCNC(=O)c2cc(CC(C)C)on2)cc1OC,?,-1.5%,9.8%,16.4µM*,?
COc1cc(C(=O)NCC(c2cccs2)N(C)C)cc(Cl)c1OC(C)C (configuration not stated),?,37.2%,-5.3%,20.6µM*,2.6%
NCCSC1CC(=O)N(c2ccc(F)cc2)C1=O (configuration not stated),20.2%,12.8%,12.5%,7.1%,-1.4%
O=C(NC(=S)NCc1cccnc1)c1ccccc1[N+](=O)[O-],?,12.9%,2.4%,?,1.6%
CCCCC(=O)OC1=C(C(=O)c2ccccc2)N(CC)S(=O)(=O)c2ccccc21,20.6µM*,nt,4.7%,7.31µM*,nt
COCc1cc(CN2CCN(C)CC2)c(O)c2ncccc12,4.11µM*,3.16µM*,-3.0%,3.26µM*,5.62µM*
COc1ccccc1C(=O)NNC(=O)c1ccccc1Br,-6.8%,-34.9%,nt,8.3%,9.5%
C=CCN=C1NN=C(c2cc(C)n(CC=C)c2C)CS1,?,11.2µM*,5.8%,?,?
CCOC(=O)C1CCN(C(=O)c2ccc(S(=O)(=O)Nc3ccccc3Cl)cc2)CC1,?,nt,2.2%,11.6µM*,nt
O=C(CSc1nnc2ccc(-c3ccccn3)nn12)NCC1CCCO1 (configuration not stated),0.0%,-6.1%,1.8%,23.3%,-13.8%
COc1ccc(NS(=O)(=O)c2cc(C)ccc2NC(=O)c2cc(C)oc2C)cc1,0.92µM*,25.1%,9.8%,0.581µM*,-6.6%
Cn1cc(S(=O)(=O)N2CCc3ccccc32)cc1C(=O)Nc1ccc(Cl)cc1,25.9µM*,-35.2%,nt,25.9µM*,-1.4%
CC1CC(C)CN(C(=S)Nc2ccc(SC(F)F)cc2)C1 (configuration not stated),-18.6%,5.01µM*,2.6%,?,11.2µM*
CCOC(=O)N1CCN(C(=O)c2ccc(S(=O)(=O)Nc3ccccc3)cc2)CC1,11.6µM*,nt,0.7%,?,nt
CN(C(=O)c1c[nH]c2ccc(S(=O)(=O)Nc3cccc(C(F)(F)F)c3)cc2c1=O)C1CCCCC1,-22.9%,nt,-13.3%,-11.5%,nt
O=C(Nc1ccccc1)O/N=C/c1ccc(F)cc1,4.5%,10µM*,nt,-21.4%,?
CC1CCC2(CC1)NC(=O)N(CC(=O)Nc1cccc(S(=O)(=O)N3CCCCC3)c1)C2=O (configuration not stated),?,nt,4.3%,23.1µM*,nt
COc1ccc(-c2cc(OC(=O)c3ccc(F)cc3)c3c(C)oc(C)c3c(=O)c2)cc1OC,18.4µM*,nt,-2.5%,?,nt
Cc1ccc(-c2nc3n(n2)C(c2ccccc2C)C=C(c2ccc(Cl)cc2)N3)cc1 (configuration not stated),?,nt,4.5%,23.1µM*,nt
SMILES,TDP1 cell CPT,RORg inh,TDP1 inh,DT40 TDP1 no CPT,VP16 counter
CCOc1ccc(CCNC(=O)CCCc2nnc3n(CC(C)C)c(=O)c4sccc4n23)cc1,?,nt,7.7%,18.4µM*,nt
CCOc1ccc(Cl)cc1-c1cc(C(=O)Nc2cc(OC)c(OC)c(OC)c2)[nH]n1,20.6µM*,nt,nt,16.4µM*,nt
Cc1ccc(C(C)C)c(OCCSc2nc(-c3cccs3)nc3cc(=O)[nH]n23)c1,?,nt,0.0%,?,nt
CC(C)Cc1nnc(NC(=O)CC(=O)Nc2ccccc2C(=O)O)s1,-11.7%,20.3%,4.7%,0.4%,10.6%
Cc1ccc(C(=O)Nc2ccc(N3CCN(C(=O)c4ccco4)CC3)cc2)c(Cl)c1,?,30.2%,nt,13µM*,25.3%
Cc1ccccc1C(=O)NC(=S)Nc1ccc(S(=O)(=O)N2CCOCC2)cc1,?,20µM*,-2.6%,?,17.8µM*
Cc1noc(C)c1C(=O)OCC(=O)Nc1c(F)cccc1F,16.4µM*,?,0.0%,18.4µM*,24.4%
CCn1c(COc2ccccc2)nnc1SCC(=O)C(C)(C)C,?,2.0%,-1.0%,?,-1.2%
O=C(Nc1c(C(=O)N2CCOCC2)cnn1-c1ccccc1)c1ccccc1,3.2%,-4.8%,5.1%,-9.4%,0.6%
CCOc1ccc(S(=O)(=O)NCCc2csc3nc(-c4cccc(C)c4)nn23)cc1,?,nt,2.6%,18.4µM*,nt
CCOC(=O)C(C)(C)Sc1ncnc2nc[nH]c12,?,-4.7%,5.2%,-9.7%,3.7%
COc1ccc(/C=C/CN2CCN(Cc3ccccc3)C(CCO)C2)cc1 (configuration not stated),-6.9%,0.6%,nt,-22.2%,-8.3%
CCOc1cc(/C=C2/COc3ccccc3C2=O)ccc1OCC(=O)N(C)C,?,?,3.7%,?,?
Cc1ccccc1NC(=S)N(Cc1cccs1)C1CCCC1,-27.4%,?,-2.5%,?,?
CC(OC(=O)c1ccc(Cl)nc1)C(=O)Nc1ccc2c(c1)OCO2 (configuration not stated),?,nt,1.5%,?,nt
Cc1ccc(-n2ncc3c2CC(C)(C)CC3NC(=O)c2ccccn2)cc1 (configuration not stated),?,43.0%,1.1%,?,4.8%
COc1ccccc1CNC(=O)C1(C)CCN1C(=O)Cc1ccc(-c2ccccc2)cc1 (configuration not stated),16.4µM*,nt,nt,14.6µM*,nt

# Bioassay records: PubChem, National Center for Advancing Translational Sciences (NCATS)
